BH1578 lux ind = induces V. cholerae light production without autoinducers. V. cholerae BH1578 lux reporter, luminescence, 6 h. activation, % at 18.7 µM. actives 0.16% (n = 350,000). AID 588436; in the data active = activation mostly above about 9.7%, no sharp cut-off
GDH-TPI counter-1 = GDH-TPI coupled enzyme inhibition counter-screen | GDH-TPI coupled enzyme counterscreen, NADH absorbance | inhibition, % at 4.8 µM | actives 1.2% (n = 360,000) | AID 588335;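 also: 0% = DMSO wells and 100% = wells lacking the enzyme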
FBA Mtb inh = inhibits M. tuberculosis FBA enzyme. P9WQA3. purified M. tuberculosis FBA, fluorescence read-out. inhibition, % at 1 µM. actives 2.3% (n = 360,000). AID 588726; in the data active = inhibition above about 27%;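 also: 0% = vehicle and 100% = reference inhibitor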
Target sequence (P9WQA3 whole entry, looked up): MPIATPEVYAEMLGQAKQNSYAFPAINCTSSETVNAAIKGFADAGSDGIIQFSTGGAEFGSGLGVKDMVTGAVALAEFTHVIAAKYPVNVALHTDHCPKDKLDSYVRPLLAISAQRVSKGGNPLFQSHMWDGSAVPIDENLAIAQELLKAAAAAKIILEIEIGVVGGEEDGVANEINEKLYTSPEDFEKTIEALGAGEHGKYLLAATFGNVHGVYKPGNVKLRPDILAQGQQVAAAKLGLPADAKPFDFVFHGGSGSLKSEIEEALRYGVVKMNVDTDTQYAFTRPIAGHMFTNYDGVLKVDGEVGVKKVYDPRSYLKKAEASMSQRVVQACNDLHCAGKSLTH
CCHFV vOTU inh = blocks the CCHF virus ovarian tumor domain protease | actives 0.55% (n = 370,000) | inhibition, % at 11.5 µM | AID 651958 | CCHFV vOTU protease, Pep-AMC fluorescence; also: 0% = vehicle wells with enzyme and 100% = no enzyme wells
Mtb FBA inh conf = confirmation of M. tuberculosis fructose-bisphosphate aldolase inhibitors | inhibition, % at 1 µM | AID 651616 | actives 78% (n = 5,600) | shares compounds with FBA Mtb inh | purified M. tuberculosis FBA, fluorescence read-out; in the data active = inhibition above about 27%;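 also: 0% = vehicle wells and 100% = reference inhibitor wells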
GDH-TPI counter-2 = GDH-TPI inhibition counter-screen for FBA inhibitors; shares compounds with FBA Mtb inh; GDH-TPI coupled enzyme counterscreen, fluorescence; inhibition, % at 1 µM; actives 81% (n = 5,600); AID 652141; in the data active = inhibition above about 10%
GDH-TPI DR = inhibits GDH-TPI coupling enzymes in dose response | shares compounds with FBA Mtb inh | GDH-TPI coupled enzyme assay, fluorescence, artifact counterscreen | IC50, µM | actives 79% (n = 170) | AID 652145; call rule not given here
* hit, by the source's call; i = inactive; x = no result shown; + = active, no number. Hits are enriched below; roughly 3.9% of the tested compounds scored in any of these assays. Rule as the data show it, unless noted: active = inhibition above about 30%; inactive = the rest.

SMILES	BH1578 lux ind	GDH-TPI counter-1	FBA Mtb inh	CCHFV vOTU inh	Mtb FBA inh conf	GDH-TPI counter-2	others
O=C(NCc1ccncc1)C1Cc2c(-c3ccc4c(c3)OCO4)ccnc2O1 (stereo not drawn)	i	-3.6	45.3*	2.7	59.0*	44.4*
S=c1[nH]c(-c2ccccc2)cn1/N=C/c1cccs1	0.5	40.0*	30.8*	16.6	151.7*	126.3*
CN(C)c1ccc(C(=S)N2CCN(C(=S)Nc3cccc4ccccc34)CC2)cc1	1.1	1.6	7.9	0.1	x	x
Clc1ccccc1-c1ncc2ccccn12	i	-1.3	20.7	-8.0	x	x
CC(C)n1ncc2c(C(=O)NCCc3ccc(S(N)(=O)=O)cc3)cc(C3CC3)nc21	-0.6	-1.7	28.3*	-15.1	+	+
NC(=O)[C@@H]1CC2(CC(c3cccc(NC(=O)CC(c4ccccc4)c4ccccc4)c3)=NO2)CN1C(=O)COc1ccc(Cl)cc1 (stereo partly drawn)	i	10.9	-1.2	10.6	x	x
CC(C)(C)NC(=O)C(c1ccncc1)N(C(=O)Cn1nnc(-c2ccc(F)cc2)n1)c1cccc(F)c1 (stereo not drawn)	i	3.5	-7.1	-1.9	x	x
Nc1ncccc1C(=O)OCC(=O)NC1CCCCCC1	1.7	10.9	32.8*	-18.9	55.7*	42.7*
Fc1ccc(-c2nc(-c3cccs3)[nH]c2-c2ccc(F)cc2)cc1	-1.0	0.7	50.4*	5.6	+	+
O=C(NCCCCO)c1ccc2c3c(cccc13)CC2	-0.2	6.8	64.4*	-4.7	-1.8	-2.5
CNC(=O)c1cc2cc(OC)ccc2n1CCN(C)C	-0.6	0.0	29.4*	-6.1	109.8*	74.3*
COc1ccc2c(c1)cc(C(=O)N[C@H](C(=O)N1CCC(C(=O)O)CC1)C(C)C)n2C	i	-3.5	64.7*	-13.4	119.9*	98.9*
Cc1ccc(CNC(=O)CCS(=O)(=O)c2cccc3nsnc23)cc1	i	0.9	0.0	-9.7	x	x
CCOC(=O)CNS(=O)(=O)c1ccc2c3c(cccc13)C(=O)N2CC	0.7	8.8	59.1*	-40.3	46.0*	40.7*
CC(C)(CC(=O)O)CC(=O)Nc1cc(C(F)(F)F)cc(C(F)(F)F)c1	-0.6	-10.2	-0.5	-4.2	x	x
Nc1nc(NCc2ccccc2)nc(NCc2ccccc2)c1[N+](=O)[O-]	-0.2	14.4	0.1	1.4	x	x
CCN(CC)CCNC1=NCCn2c1cc1cc(OC)ccc12	i	7.5	4.9	-8.2	x	x
COc1ccc(OCC(=O)Nc2cc(S(=O)(=O)N3CCCC3)ccc2OCC(F)(F)F)cc1	i	2.1	-1.9	1.9	x	x
Cc1nc2c(-c3ccc(Cl)cc3)c(C)[nH]n2c(=O)c1Cc1ccccc1	0.2	-1.6	39.0*	-4.4	2.2	2.6
CCOC(=O)Cc1cc(-c2ccc(OC)cc2)nc2ccc3ccccc3c12	0.6	3.3	35.3*	-21.0	110.4*	89.4*
COc1ccc(-c2oc3ncnc(NCCCN(C)C)c3c2-c2ccc(OC)cc2)cc1	-0.8	16.4	46.1*	-38.9	69.0*	71.9*
Cc1cc(N2CCOCC2)nc2ccc(NC(=O)CCC(=O)N3CCCCC3)cc12	-1.0	-1.3	36.9*	-76.7	43.8*	32.9*
COc1ccc(-c2cc(C(F)(F)F)nc(SCCC(=O)N3CCN(C)CC3)n2)cc1	i	2.0	-1.5	11.4	x	x
COc1ccc2c(c1)cc(C(=O)N[C@@H](CCSC)C(=O)N1CCC[C@H]1C(=O)O)n2C	-0.3	8.8	111.1*	-27.1	0.5	-1.4
Cc1c(OC(C)C(=O)NCCCN2CCOCC2)ccc2c3c(c(=O)oc12)CCCC3 (stereo not drawn)	-0.2	-0.4	27.2*	-12.9	48.0*	38.3*
SMILES	BH1578 lux ind	GDH-TPI counter-1	FBA Mtb inh	CCHFV vOTU inh	Mtb FBA inh conf	GDH-TPI counter-2	others
Cc1cc(/C=C(\C#N)C(=O)NCc2ccco2)c(C)n1C1CCCC1	-0.2	-1.6	2.3	-1.6	x	x
NC(=O)C1CCN(C(=O)CCc2ccsc2)CC1	i	6.9	2.4	-3.1	x	x
CCC(C)NC(=O)CNC(=S)N(Cc1ccccc1)Cc1cccnc1 (stereo not drawn)	1.0	-0.4	1.0	-15.4	x	x
O=C(O)CC1OCC=C2CN3CCC45C6=CC(=O)C(=O)C([N+](=O)[O-])=C6NC4C1C2CC35 (stereo not drawn)	i	-2.1	-1.1	x	x	x
COc1cc2cc(C(=O)N[C@@H](Cc3ccccc3)C(=O)O)n(C)c2c(OC)c1OC	1.6	9.7	15.4	10.9	x	x
S=c1[nH]c(-c2ccccc2)cn1/N=C/c1ccc(Br)cc1	-0.4	1.3	32.5*	4.8	170.2*	126.2*
Cc1nc2cc(-c3cccs3)[nH]n2c(=O)c1C	i	1.5	45.9*	x	11.1	2.0	GDH-TPI DR=5.65*
CCCCc1cc(=O)oc2cc(C)cc(OC(C)C(=O)NCc3cccnc3)c12 (stereo not drawn)	-0.3	-4.7	55.8*	-2.9	55.3*	43.2*
CC1(C)Cc2c(cnn2-c2ccccc2)C(=O)/C1=N\NC(=O)c1ccccc1N	-0.3	18.3	1.8	-16.6	x	x
COc1ccc2oc(C(=O)NCCN3CCOCC3)c(C)c2c1OC	-0.1	11.0	101.9*	-28.5	+	186.4*
COc1ccc2c(c1)C(=O)CC(O)(C(F)F)O2 (stereo not drawn)	i	4.2	30.7*	-45.9	72.2*	52.8*
Cc1cccc(C2Nc3ccccc3C(=O)N2c2ccc(F)cc2)n1 (stereo not drawn)	i	9.7	48.9*	-49.9	4.4	-3.0
COc1ccc2c(c1)cc(C(=O)O)n2C	-0.4	6.2	64.5*	-8.1	+	+
C#CCn1c(O)c(N=NC(=O)CNC(=O)/C=C/c2ccccc2)c2ccccc21	-0.5	14.1	-6.8	10.5	x	x
COc1ccccc1NC(=O)c1cc(N)cc(C(=O)Nc2ccccc2OC)c1	-0.3	7.2	0.3	4.5	x	x
Cc1c(NS(=O)(=O)c2ccc3c(c2)OCCO3)cccc1-c1nc2cccnc2s1	i	11.5	1.6	0.7	x	x
COc1ccc(OC)c(NC(=O)CSc2ccccc2)c1	x	-0.9	2.7	1.1	x	x
O=C(Oc1ccc2ccc(=O)oc2c1)c1ccccc1	1.0	14.4	62.7*	-278.7	50.4*	41.1*
COc1ccc(-c2cc(C(F)(F)F)n3nc(C(=O)NCc4ccco4)cc3n2)cc1	i	34.2*	47.0*	-47.0	106.4*	79.8*
O=c1c2ccccc2n(CC(O)CN2CCOCC2)c2ccccc12 (stereo not drawn)	-7.7	6.9	32.9*	-50.3	5.2	-1.0
CCOC(=O)COc1ccc2c(c1)C(=O)CC(C)(C)O2	-0.2	19.8	48.5*	-149.5	23.4	6.3	GDH-TPI DR=2.93*
C=CCOc1ccc(-c2nc3c(c(=O)[nH]c(=O)n3Cc3ccccc3)n2CCCOC)cc1	-0.4	3.4	9.2	-12.6	x	x
